Test results reported in PubChem BioAssay (Tox21).
Records with an inconclusive call do not appear. A call without a number means that no potency is given here. Unmarked numbers belong to inactive results. Activity calls are given as the source filed them. Unless noted, calls follow the shape of the dose curve; as a rule, active = well fitted curve in the direction sought with a large enough effect in the repeat runs; inconclusive = weak or mixed curves; inactive = no such curve, though single readings can be large; an effect the other way counts as inactive or inconclusive.

How the values were obtained:
[1] = target: Aryl hydrocarbon receptor (Homo sapiens) (UniProt P35869); assay: qHTS assay to identify small molecule that activate the aryl hydrocarbon receptor (AhR) signaling pathway (AID 743085); also: nearly all actives have a fitted effect of over 15% in size; also: potency is read from the fitted curve at half-maximal effect;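 as to activation: HG2L7.5c1 human HepG2 liver cells with stably integrated DRE-driven firefly reporter; series mostly up to about 70 µM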
Outline: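 Cell line HG2L7.5c1 (human hepatoma, 20× DRE-luc). Plated, 5 h 37C, compound/DMSO added, 24 h 37C. CellTiter-Fluor 30 min 37C → fluorescence; then ONE-Glo 30 min RT → luminescence.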

[2] = qHTS assay to identify small molecule that activate the aryl hydrocarbon receptor (AhR) signaling pathway - cell viability counter screen (AID 743086);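 also: HepG2 liver cells carrying the AhR DRE luciferase reporter; series mostly up to about 70 µM; nearly all actives have a fitted effect of over 45% in size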
Outline: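 Cytotoxicity counter screen: CellTiter-Fluor signal (30 min, 37 C) in 4000 HepG2 cells/well carrying the DRE-luciferase reporter, following 24 h compound exposure at 37 C.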

[3] = target: Peroxisome proliferator-activated receptor gamma (Homo sapiens) (UniProt P37231); assay: qHTS assay to identify small molecule agonists of the peroxisome proliferator-activated receptor gamma (PPARg) signaling pathway (AID 743094; active = well fitted activation curve with a large enough effect in the signal ratio in the repeat runs, not every such curve was filed as active; the % refers to the signal ratio)
Outline: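 Cell-based bla reporter, HEK293H background, PPARg-driven UAS. Pre-incubation 5 h, 37C, 5% CO2. Compound 17 h, 37C. Substrate 1 h RT; fluorescence.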

[4] = qHTS assay to identify small molecule antagonists of the peroxisome proliferator-activated receptor gamma (PPARg) signaling pathway - cell viability counter screen (AID 743194); also: nearly all actives have a fitted effect of over 55% in size
Outline: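 Viability was measured as CellTiter-Glo luminescence in GeneBLAzer PPARg UAS-bla HEK293H cells. These cells had been exposed 17 h at 37 C to compounds together with rosiglitazone at 50 nM final, with the beta-lactamase readout taken in the same wells.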

[5] = qHTS assay for small molecule agonists of the antioxidant response element (ARE) signaling pathway (AID 743202; active = well fitted activation curve with a large enough effect in the signal ratio in the repeat runs, not every such curve was filed as active; the % refers to the signal ratio)
Outline: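 After 16 hours of compound treatment at 37 C, HepG2 cells with a stably integrated ARE-driven beta-lactamase reporter were loaded 2 hours at room temperature with LiveBLAzer B/G FRET substrate and fluorescence intensity measured.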

[6] = qHTS assay for small molecule agonists of the antioxidant response element (ARE) signaling pathway - cell viability counter screen (AID 743203; calls by dose curve; also: nearly all actives have a fitted effect of over 55% in size)
Outline: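 Measured in the same wells as the beta-lactamase ARE reporter, this read-out is CellTiter-Glo luminescence from HepG2 ARE-bla cells given compounds for 16 hrs.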

[7] = qHTS assay for small molecule activators of the heat shock response signaling pathway - cell viability counter screen (AID 743209); also: nearly all actives have a fitted effect of over 50% in size
Outline: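 Same-well multiplex: after 2.5 h room-temperature incubation with LiveBLAzer B/G substrate and fluorescence reading, CellTiter-Glo reagent was added to HSE-bla HeLa cells that had received compound for 5 h at 37 C; luminescence read after 30 min.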

[8] = qHTS assay for small molecule activators of the heat shock response signaling pathway (AID 743210; active = well fitted activation curve with a large enough effect in the signal ratio in the repeat runs, with a control signal flat, not every such curve was filed as active; the % refers to the signal ratio; also: series mostly up to about 63 µM)
Outline: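 Compound exposure lasted 5 h at 37 C in HeLa cells carrying a heat-shock-element-driven beta-lactamase reporter. Read-out: fluorescence intensity after 2.5 h room-temperature loading with LiveBLAzer B/G FRET substrate.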

[9] = qHTS assay to identify small molecule agonists of the peroxisome proliferator-activated receptor delta (PPARd) signaling pathway - cell viability counter screen (AID 743211); also: nearly all actives have a fitted effect of over 55% in size; also: potency is read from the fitted curve at half-maximal effect
Outline: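 HEK293H PPARd-bla, 3000 cells/well; 5 h preincubation 37C/5% CO2; cpd in DMSO, 17 h 37C; B/G FRET substrate 2 h RT; CellTiter-Glo 30 min RT, luminescence.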

[10] = target: Peroxisome proliferator-activated receptor delta (Homo sapiens) (UniProt Q03181); assay: qHTS assay to identify small molecule agonists of the peroxisome proliferator-activated receptor delta (PPARd) signaling pathway (AID 743212; calls by dose curve;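 also: HEK293H cells with PPARd UAS beta-lactamase reporter GeneBLAzer system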)
Outline: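 Beta-lactamase reporter readout: a ratiometric FRET signal from the LiveBLAzer substrate after 2 h at room temperature. Compound exposure at 37 °C in PPARδ-bla HEK293H cells driven by an upstream activator sequence.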

[11] = qHTS assay to identify small molecule antagonists of the peroxisome proliferator-activated receptor delta (PPARd) signaling pathway - cell viability counter screen (AID 743213); also: nearly all actives have a fitted effect of over 50% in size
Outline: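 PPARd-bla HEK293H cells (3000/well) got compound plus 300 nM L165041 agonist for 17 h at 37 C. Viability in the same wells came from CellTiter-Glo luminescence after 30 min at room temperature.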

[12] = target: Peroxisome proliferator-activated receptor delta (Homo sapiens) (UniProt Q03181); assay: qHTS assay to identify small molecule antagonists of the peroxisome proliferator-activated receptor delta (PPARd) signaling pathway (AID 743215; active = well fitted inhibition curve with a large enough effect in the signal ratio in the repeat runs, not every such curve was filed as active; the % refers to the signal ratio;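 also: cells stimulated with agonist L165041 at 300 nM final during compound exposure; series mostly up to about 62 µM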)
Outline: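 Fluorescence from cleaved LiveBLAzer B/G FRET substrate (2 h, room temperature) reports PPARd-driven beta-lactamase in HEK293H UAS-bla cells. Cells had been treated 17 h at 37 C with compound plus 300 nM final L165041.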

[13] = target: Bile acid receptor (Homo sapiens) (UniProt Q96RI1); assay: qHTS assay to identify small molecule antagonists of the farnesoid-X-receptor (FXR) signaling pathway (AID 743217; active = well fitted inhibition curve with a large enough effect in the signal ratio in the repeat runs, not every such curve was filed as active; the % refers to the signal ratio)
Outline: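 FRET fluorescence after 2 h room-temperature LiveBLAzer loading gives the readout. Prior step: FXR-bla HEK 293T cells, seeded and incubated 5 h, received test compounds plus 50 uM final CDCA for 16 h at 37 °C.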

[14] = qHTS assay to identify small molecule agonists of the farnesoid-X-receptor (FXR) signaling pathway - cell viability counter screen (AID 743218); also: nearly all actives have a fitted effect of over 45% in size
Outline: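 Readout: CellTiter-Glo luminescence, 30 min RT, multiplexed after the FXR-bla FRET reading. HEK 293T FXR-UAS-bla cells received compound 5 h post-plating and were incubated 16 h at 37 C.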

[15] = target: Bile acid receptor (Homo sapiens) (UniProt Q96RI1); assay: qHTS assay to identify small molecule agonists of the farnesoid-X-receptor (FXR) signaling pathway (AID 743220; active = well fitted activation curve with a large enough effect in the signal ratio in the repeat runs, not every such curve was filed as active; the % refers to the signal ratio)
Outline: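 FXR-UAS-bla HEK 293T cells carrying a UAS-driven beta-lactamase reporter were plated for 5 h at 37C/5% CO2, then exposed to DMSO-dissolved Tox21 10K compounds for 16 h at 37C. A LiveBLAzer B/G FRET substrate was loaded for 2 h at room temperature before fluorescence reading.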

[16] = qHTS assay to identify small molecule antagonists of the farnesoid-X-receptor (FXR) signaling pathway - cell viability counter screen (AID 743221; active = well fitted cell-killing curve with a large enough effect in the repeat runs, not every such curve was filed as active; also: nearly all actives have a fitted effect of over 50% in size)
Outline: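 Luminescence from CellTiter-Glo measures cytotoxicity in GeneBLAzer FXR-UAS-bla HEK 293T cells. Cells were exposed to compounds with 50 uM chenodeoxycholic acid (final) for 16 h at 37 C, in wells also used for the reporter readout.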

[17] = target: Vitamin D3 receptor (Homo sapiens) (UniProt P11473); assay: qHTS assay to identify small molecule agonists of the vitamin D receptor (VDR) signaling pathway (AID 743222; calls by dose curve)
Outline: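 Following 4 h attachment at 37C, VDR-bla cells (2,000 per well) received DMSO-dissolved compounds or controls. After 16 h incubation, LiveBLAzer B/G FRET substrate was added and fluorescence read 2 h later at room temperature.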

[18] = qHTS assay to identify small molecule agonists of the vitamin D receptor (VDR) signaling pathway - cell viability counter screen (AID 743224); also: series mostly up to about 63 µM; nearly all actives have a fitted effect of over 50% in size
Outline: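 In parallel with the bla FRET readout, cytotoxicity toward VDR-bla cells after 16 h compound exposure was assessed by CellTiter-Glo, with luminescence recorded after a 30 min room-temperature incubation.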

[19] = target: Peroxisome proliferator-activated receptor gamma (Homo sapiens) (UniProt P37231); assay: qHTS assay to identify small molecule antagonists of the peroxisome proliferator-activated receptor gamma (PPARg) signaling pathway (AID 743191; calls by dose curve; also: series mostly up to about 63 µM; nearly all actives have a fitted effect of over 30% in size)
Outline: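 Beta-lactamase reporter under UAS control in HEK293H PPARg-bla cells; compound treatment 17 h at 37C. Read-out: fluorescence intensity after 1 h room-temperature incubation with LiveBLAzer B/G FRET substrate.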

[20] = target: Vitamin D3 receptor (Homo sapiens) (UniProt P11473); assay: qHTS assay to identify small molecule antagonists of the vitamin D receptor (VDR) signaling pathway (AID 743223; active = well fitted inhibition curve with a large enough effect in the signal ratio in the repeat runs, not every such curve was filed as active; the % refers to the signal ratio)
Outline: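 Antagonist mode uses 1alpha,25-dihydroxyvitamin D3 at 3 nM final as stimulus. VDR-bla cells receive compounds in DMSO, incubate 16 h at 37C, then a beta-lactamase FRET substrate for 2 h at room temperature before fluorescence measurement.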

Chain of Vitamin D3 receptor (Homo sapiens) (P11473 whole entry, looked up): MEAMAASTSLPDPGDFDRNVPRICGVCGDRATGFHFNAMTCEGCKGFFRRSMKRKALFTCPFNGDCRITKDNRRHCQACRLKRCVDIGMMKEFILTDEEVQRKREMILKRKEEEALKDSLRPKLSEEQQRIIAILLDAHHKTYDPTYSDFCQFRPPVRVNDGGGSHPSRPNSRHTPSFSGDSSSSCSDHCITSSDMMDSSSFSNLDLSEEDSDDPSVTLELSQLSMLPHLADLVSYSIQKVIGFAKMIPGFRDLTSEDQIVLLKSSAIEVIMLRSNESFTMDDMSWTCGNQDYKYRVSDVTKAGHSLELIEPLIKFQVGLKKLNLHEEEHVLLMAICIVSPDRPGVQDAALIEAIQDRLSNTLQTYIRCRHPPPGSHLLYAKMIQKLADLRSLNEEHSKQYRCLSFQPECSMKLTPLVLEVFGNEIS
Chain of Aryl hydrocarbon receptor (Homo sapiens) (P35869 whole entry, looked up): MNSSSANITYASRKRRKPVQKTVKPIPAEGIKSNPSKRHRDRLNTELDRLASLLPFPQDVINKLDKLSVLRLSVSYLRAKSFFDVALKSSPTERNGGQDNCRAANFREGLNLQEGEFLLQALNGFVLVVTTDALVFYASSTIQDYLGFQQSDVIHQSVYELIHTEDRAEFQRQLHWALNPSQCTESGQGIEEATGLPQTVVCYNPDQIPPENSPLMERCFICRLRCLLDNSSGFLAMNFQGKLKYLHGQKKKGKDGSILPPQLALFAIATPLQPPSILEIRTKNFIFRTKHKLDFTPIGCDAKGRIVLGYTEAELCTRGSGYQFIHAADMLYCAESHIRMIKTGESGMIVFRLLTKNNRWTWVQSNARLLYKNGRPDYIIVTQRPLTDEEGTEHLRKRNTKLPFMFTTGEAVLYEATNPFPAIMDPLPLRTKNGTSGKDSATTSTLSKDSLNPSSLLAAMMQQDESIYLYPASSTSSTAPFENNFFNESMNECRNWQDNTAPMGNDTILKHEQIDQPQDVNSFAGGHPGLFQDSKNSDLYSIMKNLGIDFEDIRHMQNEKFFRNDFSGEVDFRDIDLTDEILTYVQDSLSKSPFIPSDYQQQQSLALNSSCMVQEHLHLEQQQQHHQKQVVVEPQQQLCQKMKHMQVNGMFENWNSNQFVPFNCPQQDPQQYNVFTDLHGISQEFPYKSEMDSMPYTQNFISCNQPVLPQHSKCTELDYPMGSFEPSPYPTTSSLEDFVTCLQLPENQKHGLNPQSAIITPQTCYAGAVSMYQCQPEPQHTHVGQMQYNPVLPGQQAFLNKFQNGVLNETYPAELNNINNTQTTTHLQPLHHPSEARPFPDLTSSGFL
Chain of Peroxisome proliferator-activated receptor delta (Homo sapiens) (Q03181 whole entry, looked up): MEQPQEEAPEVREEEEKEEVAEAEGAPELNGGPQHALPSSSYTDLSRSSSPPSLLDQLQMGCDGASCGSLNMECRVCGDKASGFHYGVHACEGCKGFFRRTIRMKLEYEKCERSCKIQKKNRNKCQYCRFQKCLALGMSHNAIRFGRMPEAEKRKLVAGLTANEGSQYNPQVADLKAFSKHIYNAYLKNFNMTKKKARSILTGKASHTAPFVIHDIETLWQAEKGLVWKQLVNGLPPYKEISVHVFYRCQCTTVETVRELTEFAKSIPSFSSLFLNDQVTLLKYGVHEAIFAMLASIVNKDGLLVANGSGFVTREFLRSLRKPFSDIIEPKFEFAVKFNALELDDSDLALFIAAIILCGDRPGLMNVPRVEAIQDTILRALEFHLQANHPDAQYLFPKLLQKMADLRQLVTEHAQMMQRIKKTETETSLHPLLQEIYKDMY
Chain of Bile acid receptor (Homo sapiens) (Q96RI1 whole entry, looked up): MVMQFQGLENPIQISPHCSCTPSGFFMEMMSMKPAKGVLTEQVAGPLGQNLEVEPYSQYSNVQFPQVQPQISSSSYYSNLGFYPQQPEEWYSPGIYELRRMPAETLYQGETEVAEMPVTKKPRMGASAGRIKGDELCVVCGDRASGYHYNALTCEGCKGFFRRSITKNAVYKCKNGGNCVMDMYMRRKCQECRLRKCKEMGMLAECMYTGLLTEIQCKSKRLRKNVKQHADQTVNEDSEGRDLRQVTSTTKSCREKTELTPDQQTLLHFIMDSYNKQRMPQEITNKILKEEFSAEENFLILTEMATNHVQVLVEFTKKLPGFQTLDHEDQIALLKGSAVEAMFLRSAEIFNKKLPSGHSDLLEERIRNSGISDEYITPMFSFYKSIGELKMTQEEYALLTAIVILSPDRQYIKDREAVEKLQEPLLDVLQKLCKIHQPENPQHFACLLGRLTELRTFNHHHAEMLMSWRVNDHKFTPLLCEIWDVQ
Chain of Peroxisome proliferator-activated receptor gamma (Homo sapiens) (P37231 whole entry, looked up): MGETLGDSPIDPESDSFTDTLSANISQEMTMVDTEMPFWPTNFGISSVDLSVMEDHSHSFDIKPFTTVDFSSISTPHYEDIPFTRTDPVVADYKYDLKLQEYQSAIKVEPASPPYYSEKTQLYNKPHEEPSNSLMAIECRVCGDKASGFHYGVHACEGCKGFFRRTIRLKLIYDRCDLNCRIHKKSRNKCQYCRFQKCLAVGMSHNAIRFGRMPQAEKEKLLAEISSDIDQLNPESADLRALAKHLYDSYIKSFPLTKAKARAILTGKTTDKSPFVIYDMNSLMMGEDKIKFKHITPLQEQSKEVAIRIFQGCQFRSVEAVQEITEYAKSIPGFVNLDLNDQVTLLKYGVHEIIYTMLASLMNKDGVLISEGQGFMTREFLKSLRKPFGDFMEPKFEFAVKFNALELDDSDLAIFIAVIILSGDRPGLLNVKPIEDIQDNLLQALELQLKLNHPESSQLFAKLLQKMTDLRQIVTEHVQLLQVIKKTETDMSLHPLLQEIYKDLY

Cc1ccccc1N1C(=O)c2cc(S(N)(=O)=O)c(Cl)cc2NC1C (configuration not stated)
Potency [1]: inactive
Potency [2]: inactive
Potency [3]: inactive
Potency [4]: inactive
Potency [5]: inactive
Potency [6]: inactive
Potency [7]: inactive
Potency [8]: inactive
Potency [9]: inactive
Potency [10]: inactive
Potency [11]: inactive
Potency [12]: inactive
Potency [13]: inactive
Potency [14]: inactive
Potency [15]: inactive
Potency [16]: inactive
outcome [17]: inactive
Potency [18]: inactive

CN1CCCN=C1/C=C/c1cccs1
Potency [1]: inactive
Potency [2]: inactive
Potency [3]: inactive
Potency [19]: inactive
Potency [4]: inactive
Potency [6]: inactive
Potency [7]: inactive
Potency [8]: inactive
Potency [9]: inactive
Potency [10]: inactive
Potency [11]: inactive
Potency [14]: inactive
Potency [16]: inactive
outcome [17]: inactive
outcome [20]: inactive
Potency [18]: inactive

Cc1nc2ccccn2c(=O)c1CCN1CCC(C(=O)c2ccc(F)cc2)CC1
Potency [1]: inactive
Potency [2]: inactive
Potency [3]: inactive
Potency [19]: inactive
Potency [4]: inactive
Potency [6]: inactive
Potency [7]: inactive
Potency [9]: inactive
Potency [10]: inactive
Potency [11]: inactive
Potency [13]: inactive
Potency [14]: inactive
Potency [15]: inactive
Potency [16]: inactive
outcome [20]: inactive
Potency [18]: inactive

CCOC(=O)c1ccccc1OC
Potency [1]: inactive
Potency [2]: inactive
Potency [3]: inactive
Potency [4]: inactive
Potency [5]: inactive
Potency [6]: inactive
Potency [7]: inactive
Potency [8]: inactive
Potency [9]: inactive
Potency [10]: inactive
Potency [11]: inactive
Potency [12]: inactive
Potency [14]: inactive
Potency [16]: inactive
outcome [17]: inactive
outcome [20]: inactive
Potency [18]: inactive

OCCSc1ccccc1
Potency [1]: inactive
Potency [2]: inactive
Potency [3]: inactive
Potency [19]: inactive
Potency [4]: inactive
Potency [5]: inactive
Potency [6]: inactive
Potency [7]: inactive
Potency [8]: inactive
Potency [9]: inactive
Potency [10]: inactive
Potency [11]: inactive
Potency [12]: inactive
Potency [14]: inactive
Potency [16]: inactive
outcome [17]: inactive
outcome [20]: inactive
Potency [18]: inactive

CCCOC(=O)c1ccc(C(=O)OCCC)nc1
Potency [1]: inactive
Potency [2]: inactive
Potency [3]: inactive
Potency [19]: inactive
Potency [5]: inactive
Potency [6]: inactive
Potency [7]: inactive
Potency [8]: inactive
Potency [9]: inactive
Potency [10]: inactive
Potency [11]: inactive
Potency [14]: inactive
Potency [15]: inactive
Potency [16]: inactive
Potency [18]: inactive

CCOC(=O)OCC
Potency [1]: inactive
Potency [2]: inactive
Potency [3]: inactive
Potency [19]: inactive
Potency [4]: inactive
Potency [5]: inactive
Potency [6]: inactive
Potency [7]: inactive
Potency [8]: inactive
Potency [9]: inactive
Potency [10]: inactive
Potency [11]: inactive
Potency [12]: inactive
Potency [14]: inactive
Potency [16]: inactive
outcome [17]: inactive
Potency [18]: inactive

CC(Cl)C(Cl)Cl (configuration not stated)
Potency [1]: inactive
Potency [2]: inactive
Potency [3]: inactive
Potency [4]: inactive
Potency [5]: inactive
Potency [6]: inactive
Potency [7]: inactive
Potency [8]: inactive
Potency [9]: inactive
Potency [10]: inactive
Potency [11]: inactive
Potency [12]: inactive
Potency [14]: inactive
Potency [16]: inactive
outcome [17]: inactive
outcome [20]: inactive
Potency [18]: inactive

CCCCC(CC)COC(=O)COc1ccc(Cl)cc1C (configuration not stated)
Potency [1]: inactive
Potency [2]: inactive
Potency [3]: inactive
Potency [4]: inactive
Potency [5]: inactive
Potency [6]: inactive
Potency [7]: inactive
Potency [9]: inactive
Potency [10]: inactive
Potency [11]: inactive
Potency [14]: inactive
Potency [15]: inactive
Potency [16]: inactive
outcome [17]: inactive
outcome [20]: inactive
Potency [18]: inactive

COCC(O)CO (configuration not stated)
Potency [1]: inactive
Potency [2]: inactive
Potency [3]: inactive
Potency [4]: inactive
Potency [5]: inactive
Potency [6]: inactive
Potency [7]: inactive
Potency [9]: inactive
Potency [10]: inactive
Potency [11]: inactive
Potency [12]: inactive
Potency [14]: inactive
Potency [16]: inactive
Potency [18]: inactive

CC(C)c1nnc2ccc(-c3ocnc3-c3cc(F)ccc3F)cn12
Potency [1]: inactive
Potency [2]: inactive
Potency [3]: inactive
Potency [4]: inactive
Potency [6]: inactive
Potency [7]: inactive
Potency [8]: inactive
Potency [9]: inactive
Potency [11]: inactive
Potency [14]: inactive
Potency [15]: inactive
Potency [16]: inactive
outcome [20]: inactive
Potency [18]: inactive

c1ccc(COCc2ccccc2)cc1
Potency [1]: inactive
Potency [2]: inactive
Potency [3]: inactive
Potency [4]: inactive
Potency [5]: inactive
Potency [7]: inactive
Potency [8]: inactive
Potency [9]: inactive
Potency [10]: inactive
Potency [11]: inactive
Potency [12]: inactive
Potency [13]: inactive
Potency [14]: inactive
Potency [15]: inactive
Potency [16]: inactive
outcome [17]: inactive
outcome [20]: inactive
Potency [18]: inactive

C=CC(C)(O)CCCC(C)CCCC(C)CCCC(C)C (configuration not stated)
Potency [1]: inactive
Potency [2]: inactive
Potency [3]: inactive
Potency [4]: inactive
Potency [5]: inactive
Potency [7]: inactive
Potency [8]: inactive
Potency [9]: inactive
Potency [10]: inactive
Potency [11]: inactive
Potency [12]: inactive
Potency [14]: inactive
Potency [16]: inactive
outcome [17]: inactive
outcome [20]: inactive
Potency [18]: inactive

COc1cc2ncnc(Nc3ccc(F)c(Cl)c3)c2cc1OCCCN1CCOCC1
Potency [1]: 15 µM (active)
Potency [2]: inactive
Potency [3]: inactive
Potency [4]: inactive
Potency [7]: inactive
Potency [8]: inactive
Potency [9]: 29.8 µM (active)
Potency [15]: inactive
outcome [17]: inactive
outcome [20]: inactive
Potency [18]: inactive

COC(=O)CC(=O)C(C)(C)C
Potency [1]: inactive
Potency [2]: inactive
Potency [3]: inactive
Potency [6]: inactive
Potency [7]: inactive
Potency [8]: inactive
Potency [9]: inactive
Potency [10]: inactive
Potency [11]: inactive
Potency [12]: inactive
Potency [13]: inactive
Potency [14]: inactive
Potency [15]: inactive
outcome [17]: inactive
outcome [20]: inactive
Potency [18]: inactive

ON(Cc1ccccc1)Cc1ccccc1
Potency [1]: inactive
Potency [2]: inactive
Potency [3]: inactive
Potency [4]: inactive
Potency [5]: inactive
Potency [7]: inactive
Potency [9]: inactive
Potency [10]: inactive
Potency [11]: inactive
Potency [12]: inactive
Potency [14]: inactive
Potency [16]: inactive
outcome [17]: inactive
